Hits are enriched below; roughly 10% of the tested compounds scored in any of these assays.
KB-V1 cytotox = kills drug-selected multidrug resistant KB-V1 cells. 400,000 tested, 3.4% active. KB-V1 MDR cells viability, CellTiter-Glo, 72 h. AID 1347076. Potency, µM (top dose mostly 46.1 µM), usual class: cytotoxic; also: % is scaled to controls: 0 for no effect and ±100 for the full control effect; nearly all actives have a fitted effect of over 60% in size
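Cytotoxicity via CellTiter-Glo luminescence after 72 h compound exposure at 37 degrees C. Cells: drug-selected KB-V1 line, DMEM phenol-red free plus 10% FBS. Compounds tested at multiple concentrations; normalized data fitted to concentration-effect curves.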
RORg inh = ROR gamma (mouse) transcription inhibition; Potency, µM (series often up to 53.6 µM), without a hit: at the top dose activity change, negative = inhibition, most hits filed as inhibitors; 310,000 tested, 5.4% active; Drosophila S2 Gal4-RORgamma UAS-luciferase reporter, 20 h; AID 2551; also: % is scaled to controls: 0 for no effect and ±100 for the full control effect; nearly all actives have a fitted effect of over 60% in size
Target sequence (P51450 whole entry, looked up, the tested form may be a part): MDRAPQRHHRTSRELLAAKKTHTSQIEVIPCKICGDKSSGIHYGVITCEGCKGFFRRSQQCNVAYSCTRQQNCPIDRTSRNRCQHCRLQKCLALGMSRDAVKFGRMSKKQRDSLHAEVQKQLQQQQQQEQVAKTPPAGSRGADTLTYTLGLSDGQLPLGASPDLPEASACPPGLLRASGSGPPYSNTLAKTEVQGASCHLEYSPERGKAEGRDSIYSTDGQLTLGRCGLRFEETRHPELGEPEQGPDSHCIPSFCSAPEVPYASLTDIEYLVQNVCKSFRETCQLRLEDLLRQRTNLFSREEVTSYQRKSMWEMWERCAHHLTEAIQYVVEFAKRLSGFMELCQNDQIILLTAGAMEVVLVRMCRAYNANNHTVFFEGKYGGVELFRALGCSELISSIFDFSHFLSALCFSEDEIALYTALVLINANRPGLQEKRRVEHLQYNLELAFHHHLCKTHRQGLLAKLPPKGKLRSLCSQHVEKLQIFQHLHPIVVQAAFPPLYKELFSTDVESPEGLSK
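Compounds are pin-transferred onto Drosophila Schneider cells expressing a copper-inducible Gal4–ROR gamma transactivation domain fusion. After 1 hr, copper sulfate is added to 700 uM final; luciferase is read 20 hr later.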
Gal4-VP16 FLuc = inhibits Gal4-VP16 luciferase reporter, ROR gamma counter-screen; Potency, µM (series often up to 53.6 µM), without a hit: top-dose activity, negative = inhibition, actives largely listed as inhibitors; AID 2546; 310,000 tested, 3.5% active; Drosophila S2 Gal4-VP16 UAS-luciferase, luminescence, 20 h;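 also: Gal4-VP16 expression switched on by copper sulfate through the metallothionein promoter; % is scaled to controls: 0 for no effect and ±100 for the full control effect; nearly all actives have a fitted effect of over 50% in size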
SW480 rerep = induces DNA re-replication in SW480 colon adenocarcinoma cells | SW480 DNA re-replication, Hoechst DNA content imaging, 48 h | Potency, µM (series often up to 46.1 µM), for the others: at the top dose re-replication activation, most hits filed as activators | 340,000 tested, 1.8% active | AID 624297; also: % of control where 0% means no effect; nearly all actives have a fitted effect of over 55% in size
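Hoechst fluorescence of nuclei (405 nm excitation, 500-530 nm emission) measured by plate-scanning imager after 48 hr compound exposure at 37 C; re-replication scored as increased number of nuclei with elevated intensity.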
KB-3-1 tox = kills parental KB-3-1 adenocarcinoma cells | KB-3-1 viability, CellTiter-Glo ATP luminescence, 72 h | Potency, µM (titrated, usually from 46.1 µM), actives largely listed as cytotoxic | 400,000 tested, 1.4% active | AID 1347075; also: % is scaled to controls: 0 for no effect and ±100 for the full control effect; nearly all actives have a fitted effect of over 60% in size
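Cytotoxicity in the drug-sensitive parental line KB-3-1 was scored as loss of CellTiter-Glo luminescence following 72 h incubation with compound. Values come from curve fitting of normalized concentration-response data.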
MCF10A rerep = inducers of DNA re-replication in MCF 10A breast cells | MCF 10A DNA re-replication, Hoechst nuclear intensity, 48 h | Potency, µM (doses to about 46.1 µM), for the others: top-dose activity, positive = re-replication, hits mostly activators | 350,000 tested, 2.9% active | AID 624296; also: % of control where 0% means no effect; nearly all actives have a fitted effect of over 50% in size
* = called active by the depositor; [ ] = dose if it differs, or a comment. Calls follow the shape of the dose curve; as a rule, active = well fitted curve in the direction sought with a large enough effect; inconclusive = small, poorly fitted or top-dose-only effect, or another doubt; inactive = no such curve, though single readings can be large; an effect the other way counts as inactive or inconclusive. Potency is read from the fitted curve at half-maximal effect.

What do the screens show for `CCOc1ccc(N(CC(=O)Nc2ccccc2Cl)S(C)(=O)=O)cc1`?
KB-V1 cytotox: inconclusive; RORg inh: 2.8%; Gal4-VP16 FLuc: 6.6%; SW480 rerep: 20.6µM*; KB-3-1 tox: inconclusive; MCF10A rerep: inconclusive

How did CC1CCN(S(=O)(=O)c2ccc(C(=O)Nc3nnc(C4CC4)o3)cc2)CC1 do in these assays?
KB-V1 cytotox: inactive; RORg inh: 0.355µM*; Gal4-VP16 FLuc: 0.316µM*; SW480 rerep: 13µM*; KB-3-1 tox: inconclusive; MCF10A rerep: inconclusive

What do the screens show for `CC(C)c1nnc(NC(=O)CCS(=O)(=O)c2nc(-c3cccs3)cc(C(F)(F)F)n2)s1`?
KB-V1 cytotox: inactive; RORg inh: 1.78µM*; Gal4-VP16 FLuc: 1.58µM*; SW480 rerep: inconclusive; KB-3-1 tox: inactive; MCF10A rerep: 3.66µM*

Results for NC(=S)N/N=C1/CCSc2ccc3ccccc3c21 ?
KB-V1 cytotox: inconclusive; RORg inh: 0.631µM*; Gal4-VP16 FLuc: 3.16µM*; SW480 rerep: -3.3%; KB-3-1 tox: inactive; MCF10A rerep: inconclusive

How did S=C(NCc1ccncc1)NC1CCCC1 do in these assays?
KB-V1 cytotox: inactive; RORg inh: -11.1%; Gal4-VP16 FLuc: 4.1%; SW480 rerep: -4.1%; KB-3-1 tox: inactive; MCF10A rerep: 0.1%

Results for C[C@@H]1CN([C@@H](C)CO)C(=O)c2cc(N(C)C)ccc2O[C@@H](C)CCCCO[C@@H]1CN(C)Cc1ccc2c(c1)OCO2 ?
KB-V1 cytotox: inconclusive; KB-3-1 tox: inactive

What do the screens show for `COc1ccc(N2CCN(C3CCCN(Cc4cccc(C(C)=O)c4)C3)CC2)cc1` (centres undefined)?
KB-V1 cytotox: inactive; RORg inh: 5.1%; Gal4-VP16 FLuc: 1.9%; SW480 rerep: -15.6%; KB-3-1 tox: inactive; MCF10A rerep: 23.1µM*

How did CC(=O)c1c(C)[nH]c(=S)c(C#N)c1-c1ccc(Cl)cc1 do in these assays?
KB-V1 cytotox: inconclusive; RORg inh: inconclusive; Gal4-VP16 FLuc: inconclusive; SW480 rerep: -3.9%; KB-3-1 tox: inactive; MCF10A rerep: 9.4%

Results for Cc1cccn2cc(-c3ccc(Cl)cc3)nc12 ?
KB-V1 cytotox: inconclusive; RORg inh: 5.62µM*; Gal4-VP16 FLuc: inconclusive; SW480 rerep: -11.3%; KB-3-1 tox: inactive; MCF10A rerep: inconclusive

Results for CCOC(=O)c1ccccc1NC(=O)CSc1cc(C)[nH]c(=O)n1 ?
KB-V1 cytotox: inactive; KB-3-1 tox: inactive

What do the screens show for `COc1ccc(N2CCN(c3ccc(-c4nc(-c5ccccc5C)no4)cc3[N+](=O)[O-])CC2)cc1`?
KB-V1 cytotox: inconclusive; KB-3-1 tox: inactive

How did N#Cc1ccccc1-c1ccc2ncnc(NCCN3CCOCC3)c2c1 do in these assays?
RORg inh: 38.3%; Gal4-VP16 FLuc: 15.9%

Results for CC(=O)Nc1ccc(S(=O)(=O)N2CCN(S(=O)(=O)c3ccccc3)CC2)cc1 ?
KB-V1 cytotox: inactive; RORg inh: 26.7%; Gal4-VP16 FLuc: -9.4%; SW480 rerep: 28.4%; KB-3-1 tox: inactive; MCF10A rerep: 0.9%

What do the screens show for `Cc1ccc(N(Cc2cc(=O)[nH]c3ccccc23)C(=O)CCl)c(C)c1`?
KB-V1 cytotox: inconclusive; RORg inh: inconclusive; Gal4-VP16 FLuc: -12.2%; SW480 rerep: 23.1µM*; KB-3-1 tox: 18.4µM*; MCF10A rerep: inconclusive

What do the screens show for `CCCn1nc(NC(=O)c2ccccn2)c2cc3cc(C)ccc3nc21`?
KB-V1 cytotox: inactive; RORg inh: -4.7%; Gal4-VP16 FLuc: -5.6%; SW480 rerep: 7.31µM*; KB-3-1 tox: inconclusive; MCF10A rerep: inconclusive

What do the screens show for `c1ccc2c(c1)nnn2-c1ncnc2sc3c(c12)CCCC3`?
KB-V1 cytotox: 16.4µM*; RORg inh: -1.9%; Gal4-VP16 FLuc: -5.5%; SW480 rerep: -4.6%; KB-3-1 tox: inactive; MCF10A rerep: 10.2%

How did O=c1cnc2cnc(Oc3ccccc3)nc2n1Cc1ccc(F)cc1 do in these assays?
RORg inh: 5.9%; Gal4-VP16 FLuc: -10.5%

What do the screens show for `Cc1ccccc1C1C(C#N)=C2NC(=O)c3c(sc4c3CCCCC4)N2C2=C1C(=O)CC(C)(C)C2` (centres undefined)?
RORg inh: -32.8%; Gal4-VP16 FLuc: 3.3%

How did CC(=O)Nc1ccc(S(=O)(=O)N2CCN(CC3CC4C=CC3C4)CC2)cc1 (centres undefined) do in these assays?
KB-V1 cytotox: inconclusive; RORg inh: 27.2%; Gal4-VP16 FLuc: 4.4%; SW480 rerep: 1.3µM*; KB-3-1 tox: inactive; MCF10A rerep: 11.8%

What do the screens show for `Cc1cc(-c2n[nH]c(=S)n2-c2ccccc2)nn1C`?
KB-V1 cytotox: inactive; RORg inh: -24.4%; Gal4-VP16 FLuc: -6.7%; SW480 rerep: -5.0%; KB-3-1 tox: inactive; MCF10A rerep: 1.3%

What do the screens show for `C[C@@H]1CN([C@@H](C)CO)C(=O)CCCn2nncc2CO[C@H]1CN(C)S(=O)(=O)c1ccccc1F`?
KB-V1 cytotox: inactive; KB-3-1 tox: inactive

How did O=c1c(S(=O)(=O)c2ccc(Cl)cc2)cn(Cc2ccccc2)c2ccc(F)cc12 do in these assays?
KB-V1 cytotox: 4.11µM*; RORg inh: inconclusive; Gal4-VP16 FLuc: -3.4%; SW480 rerep: -3.5%; KB-3-1 tox: inactive; MCF10A rerep: 3.0%

How did Cc1ccccc1Cc1c(C)nc2nc(SCC(=O)N(C)c3ccccc3)nn2c1C do in these assays?
KB-V1 cytotox: inactive; KB-3-1 tox: inactive

How did CCOC(=O)c1sc(Nc2nc3cc4c(cc3s2)OCO4)cc1C do in these assays?
KB-V1 cytotox: inactive; RORg inh: 5.01µM*; Gal4-VP16 FLuc: 6.31µM*; SW480 rerep: -7.2%; KB-3-1 tox: inactive; MCF10A rerep: inconclusive

How did CC(=O)NC(=S)Nc1ccc(NC(=O)c2cccs2)cc1 do in these assays?
KB-V1 cytotox: inactive; RORg inh: 44.0%; Gal4-VP16 FLuc: 29.1%; KB-3-1 tox: inconclusive; MCF10A rerep: 3.7%

What do the screens show for `Clc1ccc(-c2ccn[nH]2)cc1`?
KB-V1 cytotox: inactive; RORg inh: -33.2%; Gal4-VP16 FLuc: -17.3%; SW480 rerep: 2.1%; KB-3-1 tox: inactive; MCF10A rerep: -1.4%

Results for O=C(c1cccc(C(F)(F)F)c1)N1CCC(O)(CS(=O)(=O)Cc2ccccc2Cl)CC1 ?
KB-V1 cytotox: 16.4µM*; RORg inh: inconclusive; Gal4-VP16 FLuc: 1.2%; SW480 rerep: -3.3%; KB-3-1 tox: inactive; MCF10A rerep: 5.5%

How did CC1CCCCN1S(=O)(=O)c1ccc(C(=O)Nc2nnc(C3=COCCO3)o2)cc1 (centres undefined) do in these assays?
KB-V1 cytotox: inconclusive; RORg inh: 0.891µM*; Gal4-VP16 FLuc: 1.26µM*; SW480 rerep: inconclusive; KB-3-1 tox: inactive; MCF10A rerep: inconclusive
